Active and inactive are the calls of the source.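 Rule for the calls: active = compounds whose dose series gives a full or clear partial fitted curve of increased nuclear translocation; inconclusive = weak partial curve or effect only at the top dose; inactive = no dose-dependent translocation response.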
Target: Glucocorticoid receptor (Homo sapiens) (UniProt P04150)
Experiment: GR-GFP Redistribution (AID 450)
Settings: U2OS GR-GFP nuclear translocation, laser cytometry, 2 h; series mostly up to 20.6 µM
Potency is the fitted concentration of half-maximal effect.

Chain of Glucocorticoid receptor (Homo sapiens) (P04150 whole entry, looked up): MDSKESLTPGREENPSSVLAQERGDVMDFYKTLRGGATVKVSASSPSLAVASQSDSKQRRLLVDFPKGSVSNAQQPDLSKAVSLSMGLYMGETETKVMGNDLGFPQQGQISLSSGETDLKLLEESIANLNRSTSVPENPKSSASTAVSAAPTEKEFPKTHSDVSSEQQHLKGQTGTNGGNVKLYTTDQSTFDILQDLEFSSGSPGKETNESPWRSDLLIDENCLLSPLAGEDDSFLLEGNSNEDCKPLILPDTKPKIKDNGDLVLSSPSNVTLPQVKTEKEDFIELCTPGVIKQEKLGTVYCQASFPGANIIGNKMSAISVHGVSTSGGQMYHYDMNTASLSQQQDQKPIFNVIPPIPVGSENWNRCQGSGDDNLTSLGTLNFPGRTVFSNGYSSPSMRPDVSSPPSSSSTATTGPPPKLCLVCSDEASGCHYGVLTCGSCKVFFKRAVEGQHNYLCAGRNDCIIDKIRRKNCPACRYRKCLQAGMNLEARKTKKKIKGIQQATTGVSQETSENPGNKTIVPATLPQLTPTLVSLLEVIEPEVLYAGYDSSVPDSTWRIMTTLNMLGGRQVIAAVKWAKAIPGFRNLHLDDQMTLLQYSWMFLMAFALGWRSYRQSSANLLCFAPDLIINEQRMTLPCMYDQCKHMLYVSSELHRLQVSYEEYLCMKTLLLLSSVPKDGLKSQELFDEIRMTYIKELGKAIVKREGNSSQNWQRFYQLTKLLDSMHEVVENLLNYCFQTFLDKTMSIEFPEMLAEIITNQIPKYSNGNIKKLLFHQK

| SMILES | Potency |
| --- | --- |
| O=C1CCC(=O)N1c1nc2nc(-c3ccccc3)cc(-c3ccccc3)n2n1 | > 20.6 µM (inactive) |
| N#CCCN(C(=O)c1ccco1)c1ccccc1 | > 20.6 µM (inactive) |
| Cn1c(=O)c2c(nc(Br)n2Cc2ccc3ccccc3c2)n(C)c1=O | > 20.6 µM (inactive) |
| Cc1c(NS(=O)(=O)c2cccc3nsnc23)c(=O)n(-c2ccccc2)n1C | > 20.6 µM (inactive) |
| Cc1[nH]nc(-c2ccc(O)cc2O)c1Oc1ccccc1 | > 20.6 µM (inactive) |
| Nc1nnnn1/N=C/c1cccc(Oc2ccccc2)c1 | > 20.6 µM (inactive) |
| O=C(O)C(O)c1ccco1 (stereo not given) | > 20.6 µM (inactive) |
| COc1ccccc1-n1c(=O)c2c3c(sc2n2c(SC)nnc12)CCC3 | > 20.6 µM (inactive) |
| O=S1(=O)C[C@@H](N2CCOCC2)[C@H](N2CCOCC2)C1 | > 20.6 µM (inactive) |
| COC(=O)c1[nH]c(C)c(/C(O)=C2\C(=O)C(=O)N(CCN3CCOCC3)C2c2cccnc2)c1C (stereo not given) | > 20.6 µM (inactive) |
| COc1ccc(-n2c(=O)c3c4c(sc3n3c(C)nnc23)CC(C)CC4)cc1 (stereo not given) | > 20.6 µM (inactive) |
| Cc1ccc(-c2nnc(OCCN3CCOCC3)c3ccccc23)cc1 | > 20.6 µM (inactive) |
| O=C(Nc1ccccc1C(=O)NCCCn1ccnc1)c1ccccc1 | > 20.6 µM (inactive) |
| CCn1c(SC(C)C(=O)O)nc2sc3c(c2c1=O)CCC3 (stereo not given) | > 20.6 µM (inactive) |
| C=CCOC(=O)C1=C(C)NC(SCC(=O)Nc2ccc(C)c(Cl)c2)=C(C#N)C1c1ccco1 (stereo not given) | > 20.6 µM (inactive) |
| O=C(Oc1ccccc1N1C(=O)CCC1=O)c1ccco1 | > 20.6 µM (inactive) |
| CC1(C)SC2[C@H](NC(=O)C(NC(=O)N3CCNC3=O)c3ccccc3)C(=O)N2C1C(=O)O (stereo not given in full) | > 20.6 µM (inactive) |
| Cc1c(C2Nc3ccccc3NC3=C2C(=O)CC(C)(C)C3)cnn1C (stereo not given) | > 20.6 µM (inactive) |
| COc1cccc(N2CCN(C3CC(=O)N(c4cccc(Cl)c4)C3=O)CC2)c1 (stereo not given) | > 20.6 µM (inactive) |
| COc1ccc(OC)c(C2C(C#N)=C(N)Oc3cc(C)n(Cc4ccccn4)c(=O)c32)c1 (stereo not given) | > 20.6 µM (inactive) |

| SMILES | Potency |
| --- | --- |
| COC(=O)c1[nH]c2cc(OC)ccc2c1NC(=O)CN1CCC(C(N)=O)CC1 | > 20.6 µM (inactive) |
| CCCC(=O)Nn1cnc2c(c1=O)C1(CCCC1)Cc1ccccc1-2 | > 20.6 µM (inactive) |
| COc1ccc(Cn2c(CCCO)nc3ccccc32)cc1OC | > 20.6 µM (inactive) |
| CCOC(=O)Cc1nnc(Nc2cccc(O)c2)c2ccccc12 | > 20.6 µM (inactive) |
| COc1ccc(C2=Nn3c(nnc3-c3cccnc3)SC2)cc1OC | > 20.6 µM (inactive) |
| CCOc1ccc(C2=Nn3c(nnc3-c3cccnc3)SC2)cc1 | > 20.6 µM (inactive) |
| Cc1ccc(C2/C(=C(/O)c3cnn(-c4ccccc4)c3C)C(=O)C(=O)N2CCN2CCOCC2)o1 (stereo not given) | > 20.6 µM (inactive) |
| Cc1nn(C)cc1/C=N/O | > 20.6 µM (inactive) |
| CCSc1nc(N)c2c3c(sc2n1)CCC3 | > 20.6 µM (inactive) |
| COn1c(SC2CCCCC2)nc2ccccc2c1=O | > 20.6 µM (inactive) |
| Cc1nn(CC(=O)N2CCOCC2)c(=O)c2ccccc12 | > 20.6 µM (inactive) |
| CC1(C)CC(=O)C2=C(C1)OC(N)=C(C#N)C2C1C=CCCC1 (stereo not given) | > 20.6 µM (inactive) |
| CCOC(=O)c1cc2c(=O)n3ccccc3nc2n(Cc2ccccc2Cl)c1=N | > 20.6 µM (inactive) |
| CCn1cc(/C=N/O)c(C)n1 | > 20.6 µM (inactive) |
| CCCNC1=C(C)C(=O)CC1 | > 20.6 µM (inactive) |
| CCOC(=O)CC(=O)CSc1[nH]c(=O)cc(C)c1C#N | > 20.6 µM (inactive) |
| Cc1[nH]nc2c1C(CCc1ccccc1)C(C#N)=C(N)O2 (stereo not given) | > 20.6 µM (inactive) |
| O=C(O)C1CC(=O)N(Cc2cccs2)C1 (stereo not given) | > 20.6 µM (inactive) |
| COc1ccc(C(=O)c2ccc(N3CCOCC3)cc2)c(OC)c1 | > 20.6 µM (inactive) |
| O=c1cc(NCc2ccccc2)nc2n1CCCS2 | > 20.6 µM (inactive) |
